Shown are actives, neighbours in structure and some others; about 1.2% of the full set was active somewhere.
Avidin fluor – green autofluorescence of compounds with avidin beads – biophysical, 488/530 nm, flow cytometry, artefact control, profiling panel; compound fluorescence 488/530 nm; active compounds read high; fluorescence (KMESF) at 10 µM; hit rate 0.38% among 220,000; AID 1775, 2009; in the data active means fluorescence above about 47
RGS16-Gao HTS – modulators of RGS16 binding to Galphao, primary screen, biochemical, human proteins, multiplexed bead flow cytometry; hit rate 0.38% among 220,000; binding response (% of control), % at 10 µM; bead-based flow cytometry RGS16-Galphao binding, fluorescence; actives lie on both sides; Regulator of G-protein signaling 16 (Homo sapiens) + Guanine nucleotide-binding protein …; AID 1441, 2008;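 further: Galphao activated by GDP with aluminum fluoride before binding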
Target sequence (O15492 whole entry, looked up): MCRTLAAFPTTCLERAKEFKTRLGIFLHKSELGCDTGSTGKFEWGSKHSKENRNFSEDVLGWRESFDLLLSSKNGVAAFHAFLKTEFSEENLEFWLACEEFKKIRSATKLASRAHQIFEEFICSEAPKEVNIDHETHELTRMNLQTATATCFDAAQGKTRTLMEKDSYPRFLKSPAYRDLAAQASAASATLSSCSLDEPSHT
Target sequence (P09471 whole entry, looked up): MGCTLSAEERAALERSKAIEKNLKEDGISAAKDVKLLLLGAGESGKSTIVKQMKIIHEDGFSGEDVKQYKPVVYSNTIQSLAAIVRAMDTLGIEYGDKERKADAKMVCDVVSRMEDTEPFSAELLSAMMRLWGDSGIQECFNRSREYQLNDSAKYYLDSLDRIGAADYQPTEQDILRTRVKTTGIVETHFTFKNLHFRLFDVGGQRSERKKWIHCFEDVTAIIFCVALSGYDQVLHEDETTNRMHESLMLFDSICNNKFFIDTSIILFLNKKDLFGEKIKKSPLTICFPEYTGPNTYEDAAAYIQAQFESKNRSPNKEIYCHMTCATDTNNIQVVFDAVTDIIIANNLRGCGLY
RGS7-Gao – RGS7-Galphao binding modulators, primary screen, biochemical, multiplexed bead flow cytometry. Guanine nucleotide-binding protein G(o) subunit alpha (Homo sapiens), P09471. actives lie on both sides. binding response (% of control), % at 10 µM. hit rate 0.35% among 220,000; in the data active means binding response below about 49% or above about 150%; inconclusive means no clear call, values can overlap the other calls; inactive means in between;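 further: fluorescent Galphao held in activated GDP-AlF4 state binding bead-coupled RGS7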
Target sequence (P09471 whole entry, looked up): as above
GSH fluor – compound fluorescence on glutathione beads, profiling panel, artefact control, biophysical, 488/530 nm, flow cytometry; GSH beads flow cytometry, compound fluorescence 488/530 nm; active compounds read high; fluorescence (KMESF) at 10 µM; hit rate 0.25% among 190,000; AID 1776, 2009; in the data active means fluorescence above about 89;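 further: glutathione beads carrying GST-tagged Bcl family fusion proteins plus one bare bead set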
RGS4-Gao reg – modulators of RGS4 binding to Galphao, primary screen, biochemical, multiplexed bead flow cytometry. Guanine nucleotide-binding protein G(o) subunit alpha (Homo sapiens), P09471. hit rate 0.33% among 220,000. actives lie on both sides. binding response (% of control), % at 10 µM. AID 1415, 2008; in the data active means binding response below about 49% or above about 150%; inactive means in between;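 further: fluorescent Galphao activated with aluminum fluoride binding bead-coupled RGS4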
RGS8-Gao reg – RGS8-Galphao binding modulators, primary screen, biochemical, multiplexed bead flow cytometry; Guanine nucleotide-binding protein G(o) subunit alpha (Homo sapiens), P09471; actives lie on both sides; response (percent of control binding), % at 10 µM; hit rate 0.34% among 220,000; AID 1423, 2008; in the data active means response below about 60% or above about 140%; inactive means in between;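 further: Galphao activated as the GDP aluminium fluoride complex binding bead-coupled RGS8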
RGS4-Gao HTS – modulators of RGS–Galpha-o binding, primary screen, biochemical, multiplexed beads, flow cytometry, RGS4/7/8/16/19; RGS4–Galpha-o binding response, % at 10 µM; multiplexed bead flow cytometry; shares compounds with RGS16-Gao HTS; hit rate 99% among 1,600;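 further: fluorescently labeled Galpha-o bound to GDP with aluminium fluoride binding biotinylated RGS beads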
Biotin-avidin – disruption of biotin probe capture by avidin, counter-screen for RGS protein interaction modulators, biochemical, flow cytometry, bead-based | shares compounds with RGS16-Gao HTS | streptavidin beads, fluorescein-biotin binding | inhibition, % at 10 µM | 1,700 tested, under 10 active | AID 1783, 2009;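 active means inhibition above 50%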;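 further: median green fluorescence of gated singlet beads compared with DMSO control wells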
RGS8-Gao single – RGS8-Galphao binding modulators, confirmation, biochemical, multiplexed bead flow cytometry, single concentration; hit rate 3% among 1,700; binding response (% of control), % at 10 µM; shares compounds with RGS16-Gao HTS; bead-based flow cytometry RGS8-Galphao binding, fluorescence; actives lie on both sides; in the data active means binding response below about 72% or above about 130%; inactive means in between;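 further: Galphao activated as GDP AlF4 complex before binding bead RGS8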
RGS7-Gao single – RGS7-Galphao binding modulators, confirmation, biochemical, multiplexed bead flow cytometry, single concentration; shares compounds with RGS16-Gao HTS; bead-based flow cytometry RGS7-Galphao binding; actives lie on both sides; response (percent of control binding), % at 10 µM; hit rate 7.8% among 1,700; in the data active means response below about 75% or above about 130%; inactive means in between;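 further: fluorescent Galphao activated with GDP and aluminum fluoride binding bead-coupled RGS7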
RGS16-Gao conf – modulators of RGS16-Galphao protein binding, confirmation, biochemical, single concentration, multiplexed bead flow cytometry; response (% of control binding), % at 10 µM; bead-based flow cytometry; actives lie on both sides; shares compounds with RGS16-Gao HTS; hit rate 4% among 1,700; in the data active means response below about 74% or above about 130%; inactive means in between;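 further: Galphao activated as the GDP aluminium fluoride complex binding bead-coupled RGS16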
RGS4-Gao confirm – modulators of RGS4-Galphao protein binding, confirmation, biochemical, single concentration, multiplexed bead flow cytometry; shares compounds with RGS16-Gao HTS; actives lie on both sides; binding response (% of control), % at 10 µM; hit rate 4% among 1,700; AID 1840, 2009; in the data active means binding response below about 74% or above about 130%; inactive means in between
RGS19-Gao single – regulators of RGS19-Galphao binding, confirmation, biochemical, single point, multiplexed bead flow cytometry; shares compounds with RGS16-Gao HTS; bead-based flow cytometry RGS19-Galphao binding; actives lie on both sides; response (percent of control binding), % at 10 µM; hit rate 5% among 1,700; AID 1841, 2009; in the data active means response below about 50% or above about 160%; inactive means in between
Numbers stand for hits; – = inactive; ? = inconclusive; · = not tested or not shown; [ ] = another dose, or the depositor's remark. Unless noted, how the calls were made is not given here.

SMILES	Avidin fluor	RGS16-Gao HTS	RGS7-Gao	GSH fluor	RGS4-Gao reg	RGS8-Gao reg	Biotin-avidin	RGS8-Gao single	RGS7-Gao single	RGS16-Gao conf	RGS4-Gao confirm	RGS19-Gao single	others
Cc1ccc(OCCNS(=O)(=O)c2cccs2)cc1	–	–	154[activator]	–	159[activator]	–	–	–	–	–	–	–
COc1ccc(Oc2c(O)c3ccccc3n(C)c2=O)cc1	–	–	17	–	9.1	9.0	–	–	–	–	–	–
CC1CCCN(C(=O)C2CCN(CCCc3ccccc3)CC2)C1 (stereo unspecified)	–	–	–	–	–	–	·	·	·	·	·	·
CCOC1CC(C)(C)NC(=S)N1 (stereo unspecified)	–	–	–	–	–	–	·	·	·	·	·	·
O=C(CSc1nc2ccc([N+](=O)[O-])cc2s1)c1ccc2ccccc2c1	–	5.0	?	·	3.0	31	–	–	–	–	–	–
O=C(CSc1nnc2scc(-c3ccccc3)n12)Nc1nsc(-c2ccccc2)n1	–	–	–	–	–	–	·	·	·	·	·	·
O=C(NCCCN1CCOCC1)c1sc2cc([N+](=O)[O-])ccc2c1Cl	–	24.9	?	–	–	–	–	64.6	–	13.1	–	29.7	RGS4-Gao HTS=100.3
Cc1ccc(C2=C(CC(=O)O)C(=O)CC2)cc1	–	22	–	–	–	–	–	–	–	–	–	–	RGS4-Gao HTS=92
CC(C)(C)NS(=O)(=O)c1ccc(CCC(=O)NCc2ccc3c(c2)OCO3)cc1	–	–	–	–	–	–	·	·	·	·	·	·
COc1ccc2nc(N/C(N)=N/C(=S)Nc3c(C)cccc3C)nc(C)c2c1	–	203[activator]	–	–	–	–	–	–	–	–	–	–	RGS4-Gao HTS=113
O=C(c1ccc(C(F)(F)F)cc1)C1CCCN(C(=O)CCN2CCCO2)C1 (stereo unspecified)	–	–	–	–	–	–	·	·	·	·	·	·
Cc1ccc(-c2nn(CC(=O)N3CCOCC3)c(=O)c3ccccc23)cc1S(=O)(=O)N(C)C	62	–	?	·	163.3[activator]	–	–	–	–	–	–	–
CCOC(=O)c1sc(Nc2nc3cc4c(cc3s2)OCO4)cc1C	417	938.1[activator]	665.6[activator]	102	582.7[activator]	170.8[activator]	–	–	69.3	–	–	48.0
COc1ccc(OCC(=O)C2CC2)c(C#N)c1	–	–	?	·	–	–	·	·	·	·	·	·
CCN1/C(=C/C=C/c2oc3ccc4ccccc4c3[n+]2CC)Oc2ccc3ccccc3c21	59	369[activator]	616[activator]	205	539[activator]	–	–	127[activator]	526[activator]	264[activator]	431[activator]	458[activator]
O=C(O)Cn1c(=O)cnc2ccccc21	–	–	–	–	–	–	·	·	·	·	·	·
NC(=O)SC/C(=N\S(=O)(=O)c1ccccc1)Nc1ccccc1	189	418.5[activator]	268.1[activator]	–	349.8[activator]	–	–	–	–	–	–	–
CCOC(=O)c1sc(NC(=O)CSc2nnc(Cc3ccccc3)o2)c(C#N)c1C	–	18.7	–	–	–	–	–	69.5	143.4[activator]	50.7	–	32.5	RGS4-Gao HTS=101.3
CCNC(=O)C(Sc1ccccc1)c1ccccc1 (stereo unspecified)	–	252[activator]	–	–	–	–	–	–	–	–	–	–	RGS4-Gao HTS=106
CC(C)n1nc(C(=O)OCC(=O)c2c[nH]c3ccccc23)c2ccccc2c1=O	·	·	·	–	·	·	–	–	–	–	–	–
Nc1ccc(Oc2ccc3c(c2)C(=O)N(CC2CCCO2)C3=O)cc1 (stereo unspecified)	–	–	?	·	–	–	·	·	·	·	·	·
C=CCN1C(=O)S/C(=C\c2ccc3c(c2)n(C)c(=O)n3C)C1=O	–	–	–	–	–	–	·	·	·	·	·	·
Cc1nc2c(cnn2-c2ccc(Cl)cc2)c(=O)n1-c1ccc(N2CCC(C)CC2)cc1	–	–	171.0[activator]	–	150.3[activator]	–	–	–	–	–	–	–
CC(C)CCn1c(CN2CCN(Cc3ccccc3)CC2)nc2c1c(=O)[nH]c(=O)n2C	–	–	–	–	–	145.0[activator]	–	–	–	–	–	–	RGS4-Gao HTS=134.9
Cc1ccc(N=C2NC(=O)/C(=C\c3ccc(C)s3)S2)cc1	–	–	–	–	–	–	·	·	·	·	·	·
SMILES	Avidin fluor	RGS16-Gao HTS	RGS7-Gao	GSH fluor	RGS4-Gao reg	RGS8-Gao reg	Biotin-avidin	RGS8-Gao single	RGS7-Gao single	RGS16-Gao conf	RGS4-Gao confirm	RGS19-Gao single	others
COc1cc(C(=O)NNC(=S)NC(=O)/C=C/c2ccccc2)cc(OC)c1OC	–	–	?	·	–	–	·	·	·	·	·	·
CCOC(=O)c1oc2cccc(OCC(O)CNC(C)C)c2c1C (stereo unspecified)	127	231.3[activator]	183.7[activator]	–	204.4[activator]	–	–	–	–	–	–	–
Clc1ccccc1Cn1nnc2c(NCCN3CCOCC3)ncnc21	–	–	–	–	–	141.1[activator]	–	–	–	–	–	–	RGS4-Gao HTS=114.2
COc1cc(N(C(=O)Cc2cccs2)C(C(=O)NC2CCCCC2)c2cccc(OC)c2OC)ccc1-n1cnnn1 (stereo unspecified)	–	23.9	–	–	–	–	–	–	–	–	–	–	RGS4-Gao HTS=91.8
C#CCNC(=O)C1=C[C@@H](C(C)(C)C)C[C@@H](OCc2ccc(CO)cc2)O1	–	16.8	21.2	–	29.6	21.5	–	–	–	–	–	–
O=C(Nc1ccccc1N1CCCC1)c1cccc(Cl)c1Cl	–	–	–	–	–	–	·	·	·	·	·	·

Screens (PubChem)
